High-throughput results as filed in PubChem.
sEH inhibitor: soluble epoxide hydrolase inhibitors, primary screen, biochemical, human sEH; Bifunctional epoxide hydrolase 2 (Homo sapiens), P34913; recombinant human sEH enzymatic activity assay; inhibition, % at 2 µM; 91,000 tested, 0.34% active; in the data active means inhibition above about 80%
sEH activator: soluble epoxide hydrolase activators, primary screen, biochemical, human sEH; purified human sEH enzymatic activity, activator screen; activation, % at 2 µM; Bifunctional epoxide hydrolase 2 (Homo sapiens), P34913; 91,000 tested, 0.04% active; AID 717, 2007; in the data active means activation above about 37%
CYP2C9 inhib: blockers of cytochrome P450 2C9 activity – biochemical, luminescence, ADME assay, primary screen | P11712 | inhibition, % at 5 µM | CYP2C9 Supersomes, luciferin-H conversion | 96,000 tested, 20% active;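 active means blocking of liver enzyme CYP2C9 beyond about 50% at 5 µM, limit read from the data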
Target sequence (P11712 whole entry, looked up): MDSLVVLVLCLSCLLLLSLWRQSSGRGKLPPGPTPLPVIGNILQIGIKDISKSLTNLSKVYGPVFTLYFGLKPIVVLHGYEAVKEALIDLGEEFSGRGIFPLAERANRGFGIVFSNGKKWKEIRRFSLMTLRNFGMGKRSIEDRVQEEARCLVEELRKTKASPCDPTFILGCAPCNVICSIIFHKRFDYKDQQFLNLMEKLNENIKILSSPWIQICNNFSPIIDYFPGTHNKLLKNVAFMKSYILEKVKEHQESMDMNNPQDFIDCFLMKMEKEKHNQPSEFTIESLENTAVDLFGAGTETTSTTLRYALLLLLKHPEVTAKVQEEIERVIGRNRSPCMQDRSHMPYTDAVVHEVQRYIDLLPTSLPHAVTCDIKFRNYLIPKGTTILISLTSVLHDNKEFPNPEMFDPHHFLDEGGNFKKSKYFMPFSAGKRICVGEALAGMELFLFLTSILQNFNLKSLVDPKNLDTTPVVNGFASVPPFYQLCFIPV
CYP2C19 act: human CYP2C19 activators, primary screen, biochemical, luminescence; 96,000 tested, under 10 active; AID 1025, 2008; recombinant CYP2C19, luciferin-H EGE luminescence; stronger effect = higher value; 0 = fully inhibited enzyme, 1 = untreated enzyme; activation factor at 5 µM; Cytochrome P450 2C19 (Homo sapiens), P33261;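 active means activation factor of at least 2 at 5 µM in the primary screen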;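 further: 0 = wells with 2.5 mM tranylcypromine and 1 = vehicle-only wells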
CYP2C19 inhib: blockers of cytochrome P450 2C19 activity – biochemical, luminescence, ADME assay, primary screen; inhibition, % at 5 µM; P33261; 96,000 tested, 21% active; AID 778, 2007; CYP2C19 Supersomes, luciferin-H EGE luminescence, 30 min;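 active means CYP2C19 inhibition above a set limit at 5 µM in the primary screen, cut at about 50% in these data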;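 further: plate controls were negative control wells for no effect and 2.5 mM tranylcypromine positive control for full effect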
CYP2C9 act: human CYP2C9 activators, primary screen, biochemical, luminescence. 96,000 tested, 1.4% active. Cytochrome P450 2C9 (Homo sapiens), P11712. activation factor at 5 µM. recombinant CYP2C9, luciferin-H conversion; stronger effect = higher value; factor 1 = untreated enzyme, 0 = blocked. AID 1024, 2008;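 active means activation factor of 2 or more for CYP2C9 at a 5 µM dose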;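 further: 0 = sulfaphenazole-blocked wells and 1 = vehicle-only wells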
An asterisk follows results filed as active; · = not tested or not shown. In the library only some 27% were active in any assay of this set; here they are far more common.

SMILES | sEH inhibitor | sEH activator | CYP2C9 inhib | CYP2C19 act | CYP2C19 inhib | CYP2C9 act
COc1ccc(OCc2nnc(SC3CCOC3=O)n2-c2ccccc2)cc1 (stereo unspecified) | -4 | 7 | 27 | 0.2 | 84* | 0.7
O=c1oc2ccccc2cc1-c1nc(-c2cccs2)cs1 | -1 | 3 | 30 | 1.1 | -5 | 0.7
O=C(CN1CCCCC1)Nc1ccc(S(=O)(=O)N2CCCCCC2)cc1 | 12 | -12 | 13 | 1 | -2 | 0.9
CC(C)Oc1ccc(N2CC(C(=O)OCC(=O)NCc3ccccc3)CC2=O)cc1 (stereo unspecified) | 10 | -8 | 15 | 1.1 | -9 | 0.9
Cc1cccnc1NCC(O)COc1ccccc1 (stereo unspecified) | -16 | 14 | 6 | 1 | -3 | 0.9
COc1ccc(C2C(C(=O)NC(C)C)c3ccccc3C(=O)N2C)cc1OC (stereo unspecified) | 1 | -1 | -9 | 1.2 | -16 | 1.1
O=C(CN1C(=O)C2(OCCCO2)c2ccccc21)NCCc1ccccc1 | · | · | 17 | 0.1 | 86* | 0.8
Cc1ccc(NS(=O)(=O)c2ccc(CCC(=O)NCCO)cc2)cc1 | -21 | 18 | 85* | 0.4 | 58* | 0.1
CCOc1ccccc1NC(=O)CSc1nc2c(c(=O)n1C)SC(C)C2 (stereo unspecified) | · | · | 61* | 0.8 | 16 | 0.4
Cc1ccc(C(C(=O)NC2CCCC2)N(C(=O)Cc2cccs2)c2ccc(C)c(C)c2)o1 (stereo unspecified) | -12 | 16 | -5 | 0.9 | 10 | 1
CC1(C)Cc2c(c(N3CCOCC3)nc3sc4c(NCc5ccccc5)nnnc4c23)CS1 | -12 | 14 | 98* | 0.4 | 57* | 0
Cc1cc(NC(=O)CN2CCN(S(=O)(=O)c3ccc4ccccc4c3)CC2)no1 | 1 | -3 | -64 | 1 | 0 | 1.6
CCc1cc2c(=O)c(-c3cnn(-c4ccccc4)c3)coc2c(CN2CCOCC2)c1O | 1 | -2 | 74* | 0.8 | 22 | 0.3
Cn1nnnc1SCc1nc2ccccc2s1 | 0 | -1 | -20 | 0.4 | 64* | 1.2
CCCCN(C)CCCNC(=O)CC1Oc2ccccc2NC1=O (stereo unspecified) | -14 | 13 | -10 | 1.2 | -22 | 1.1
CC(C)c1ccc(N(C(=O)C(F)(F)F)C(C(=O)NC2CCCCC2)c2ccncc2)cc1 (stereo unspecified) | · | · | 18 | 0.8 | 23 | 0.8
CC(=O)OC1COC(N2CCc3cc(Br)c([N+](=O)[O-])cc32)C(OC(C)=O)C1OC(C)=O (stereo unspecified) | 12 | -10 | 94* | 0.1 | 88* | 0.1
CN(C)CCNc1nc2c(c(=O)[nH]c(=O)n2C)n1CC(O)COc1ccc(Cl)cc1Cl (stereo unspecified) | -9 | 8 | 10 | 0.9 | 9 | 0.9
CN1CCC2(CC1)C1CN(C)CC=C1C(C#N)=C(N)C2(C#N)C#N (stereo unspecified) | · | · | 3 | 1 | 1 | 1
COC(=O)Nc1c(C(=O)OC)cc(OC)c(OC)c1OC | -1 | 0 | -12 | 0.9 | 7 | 1.1
CCc1cc2c(SCC(=O)c3ccc(Cl)s3)ncnc2s1 | 10 | -7 | 82* | 0.2 | 82* | 0.2
COC(=O)[C@H](CCSC)NC(=O)Nc1ccc(C)cc1 | -1 | 2 | 12 | 0.4 | 60* | 0.9
CCC(=O)n1nc(-c2ccc(OC)cc2)nc1N | 7 | -8 | -3 | 0.9 | 13 | 1
COc1ccc2c(C)cc(SCC(=O)N3CCOCC3)nc2c1 | 5 | -5 | 35 | 0.3 | 68* | 0.6
CCOC1(OCC)N=C(N)C2(C#N)C(c3ccc(NC(C)=O)cc3)C12C#N (stereo unspecified) | -4 | 4 | 88* | 0.9 | 9 | 0.1
SMILES | sEH inhibitor | sEH activator | CYP2C9 inhib | CYP2C19 act | CYP2C19 inhib | CYP2C9 act
CCOC(=O)N1CCN(C(=O)CN(C2CCCCC2)S(=O)(=O)c2c(C)cc(C)cc2C)CC1 | 2 | 0 | 63* | 0.7 | 29 | 0.4
COc1ccc(N2CCN(C(=O)CSc3nnc4c(C)cc5ccc(C)c(C)c5n34)CC2)cc1 | 6 | -6 | 29 | 0.9 | 8 | 0.7
CC(C)NS(=O)(=O)c1ccc(OCC(=O)N(C)Cc2ccccc2)cc1 | -11 | 10 | 34 | 0.5 | 51* | 0.7
CCc1nnc(NC(=O)Cc2ccc(OCc3c(C)noc3C)cc2)s1 | 1 | -1 | 30 | 1 | 0 | 0.7
O=C(NCCn1ccc2ccccc21)c1ccc2c(c1)OCO2 | · | · | 13 | 0.3 | 65* | 0.9
COc1cccc(-c2nc(CS(=O)CC(=O)NCc3ccc4c(c3)OCO4)c(C)o2)c1 (stereo unspecified) | · | · | 76* | 0.2 | 77* | 0.2
CCCCn1cnc2c([nH]c3ccccc32)c1=O | -4 | 8 | 0 | 0.7 | 32 | 1
